Data from PubChem BioAssay (EPA / NIEHS).
Calls of active or inactive are those of the source. How the source made its calls: active means hit-call score of the fitted dose curve at least 0.9, where 1 is the maximum; inactive means score below 0.9.

How the values were obtained:
[1] = ATG_E_Box_CIS: Attagene CIS-FACTORIAL HepG2 Assay for human Enhancer Box (E-box) (AID 2282936); conditions: HepG2 E-box cis-reporter transcription, actives raise or lower the signal
Outline: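 In this cell-based setup, HepG2 cells bearing transfected promoter-driven reporter units were exposed to chemicals for 24 h; reporter transcripts were amplified, 6-FAM-labelled, cut with HpaI and sized by capillary electrophoresis.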

[2] = ATG_M_61_CIS: Attagene CIS-FACTORIAL HepG2 Assay for M61 Transcription Factor (Internal Marker) (AID 2282937); conditions: HepG2 Attagene CIS-FACTORIAL M61 internal marker reporter; actives raise or lower the signal
Outline: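 Background-control endpoint: HepG2 cells with cis-regulated reporter constructs, 24 h exposure, reporter mRNA detected via fluorescent primer extension and capillary electrophoresis; values from bidirectional fitting with DMSO baseline.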

[3] = ATG_EGR_CIS: Attagene CIS-FACTORIAL HepG2 Assay for human Early Growth Response 1 (EGR1) (AID 2282938); conditions: HepG2 Attagene CIS-FACTORIAL EGR reporter mRNA; actives raise or lower the signal
Outline: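 Endpoint derived by bidirectional fitting versus DMSO vehicle. Method: cis-promoter reporter units transfected into HepG2, 24 h dosing, RNA isolation, RT-PCR with 6-FAM primer extension and HpaI digestion, then capillary electrophoresis fluorescence detection.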

[4] = ATG_M_19_CIS: Attagene CIS-FACTORIAL HepG2 Assay for M19 Transcription Factor (Internal Marker) (AID 2282939); conditions: HepG2 Attagene CIS-FACTORIAL M19 internal marker reporter; actives raise or lower the signal
Outline: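 Chemical-treated HepG2 (24 h) with MRTU constructs; reporter transcripts detected by fluorescent RT-PCR fragment analysis on capillary electrophoresis. Internal background marker, DMSO as baseline.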

[5] = ATG_Ets_CIS: Attagene CIS-FACTORIAL HepG2 Assay for human Erythroblast Transformation Specific (ETS) (AID 2282941); conditions: HepG2 ETS cis-reporter transcription, actives raise or lower the signal
Outline: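 Cis-regulated reporter mRNA induction in HepG2 (transient transfection), 24 h exposure, RT-PCR plus capillary electrophoresis detection; DMSO serves as negative control and baseline.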

[6] = molecular target: Hepatocyte nuclear factor 3-beta (Homo sapiens) (UniProt Q9Y261); assay: ATG_FoxA2_CIS: Attagene CIS-FACTORIAL HepG2 Assay for human Forkhead box A2 (FOXA2) (AID 2282942); conditions: HepG2 cis-reporter transcription factor activity, 24 h; actives raise or lower the signal
Outline: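 Measured: reporter mRNA induction or loss in HepG2 transiently carrying multiple cis-regulated reporter units, 24 h after dosing. Quantified by RT-PCR plus capillary electrophoresis, normalised to DMSO.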

[7] = ATG_FoxO_CIS: Attagene CIS-FACTORIAL HepG2 Assay for human Forkhead box O (FoxO) (AID 2282943); conditions: HepG2 Attagene cis-reporter, FoxO element, mRNA; actives raise or lower the signal
Outline: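 HepG2 cells transiently transfected with cis-element-driven reporter units report endogenous FoxO activity. After 24 h chemical exposure, reporter mRNA quantified by RT-PCR, fluorescent labeling, HpaI digestion and capillary electrophoresis; bidirectional fit versus DMSO.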

[8] = ATG_GATA_CIS: Attagene CIS-FACTORIAL HepG2 Assay for human GATA Binding Protein (AID 2282944); conditions: HepG2 GATA cis-element reporter, Attagene multiplex mRNA; actives raise or lower the signal
Outline: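 Transfected cis-reporter HepG2 cells were treated with chemicals for 24 hours. Total RNA was then converted to cDNA, amplified with reporter-specific primers and analysed by fluorescent capillary electrophoresis, using DMSO-treated wells as baseline.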

[9] = ATG_GLI_CIS: Attagene CIS-FACTORIAL HepG2 Assay for human Zinc Finger Protein GLI1 (AID 2282945); conditions: HepG2, Attagene cis-factorial reporter mRNA, GLI element; actives raise or lower the signal
Outline: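 Transiently transfected HepG2 cells report endogenous transcription factor activity via cis-element-driven reporter units. After 24 h compound exposure, reporter mRNA was measured by RT-PCR with capillary electrophoresis; bidirectional fitting against DMSO baseline.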

Measured: AC50

Sequence of Hepatocyte nuclear factor 3-beta (Homo sapiens) (Q9Y261 whole entry, looked up): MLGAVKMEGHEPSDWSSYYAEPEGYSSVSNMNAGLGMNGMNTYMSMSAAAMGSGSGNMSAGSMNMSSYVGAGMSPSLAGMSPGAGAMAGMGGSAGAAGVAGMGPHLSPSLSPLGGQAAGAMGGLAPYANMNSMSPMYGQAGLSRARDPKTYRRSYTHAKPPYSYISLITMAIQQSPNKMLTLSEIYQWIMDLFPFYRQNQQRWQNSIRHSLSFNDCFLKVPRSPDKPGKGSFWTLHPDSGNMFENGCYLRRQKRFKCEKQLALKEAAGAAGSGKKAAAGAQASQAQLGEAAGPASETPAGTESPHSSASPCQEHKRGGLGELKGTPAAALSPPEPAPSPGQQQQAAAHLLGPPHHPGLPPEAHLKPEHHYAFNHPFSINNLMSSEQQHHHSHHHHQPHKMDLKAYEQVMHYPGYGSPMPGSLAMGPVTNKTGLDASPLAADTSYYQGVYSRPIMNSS

Fc1ccccc1[C@@H](F)COC1CCC(Nc2ncnc3[nH]ncc23)CC1 (some centres undefined)
active: [1] 177 µM | [3] 5.72 µM
inactive: all other assays above

CNCc1ccc(NC(=O)c2c[nH]c3c2C(=O)CCC3)cc1
inactive: all assays above

Cc1[nH]cnc1C[C@H]1CCc2c(C)c3ccccc3n2C1=O
active: [3] 29.7 µM
inactive: all other assays above

Nc1cccc(N)c1
inactive: all assays above

O=C(OC[C@H]1O[C@@H](OC(=O)c2cc(O)c(O)c(OC(=O)c3cc(O)c(O)c(O)c3)c2)[C@H](OC(=O)c2cc(O)c(O)c(OC(=O)c3cc(O)c(O)c(O)c3)c2)[C@@H](OC(=O)c2cc(O)c(O)c(OC(=O)c3cc(O)c(O)c(O)c3)c2)[C@@H]1OC(=O)c1cc(O)c(O)c(OC(=O)c2cc(O)c(O)c(O)c2)c1)c1cc(O)c(O)c(OC(=O)c2cc(O)c(O)c(O)c2)c1
inactive: all assays above

CN(C)c1ccc(N=NS(=O)(=O)O)cc1
inactive: all assays above

CC1(C)C(=O)N(Br)C(=O)N1Br
inactive: all assays above

O=C(CCCCCCCCc1cccnc1)N1CCC(C=C(c2ccccc2)c2ccccc2)CC1
active: [2] 59.8 µM | [3] 17 µM | [4] 59.4 µM
inactive: all other assays above

CC(C)CCCCCCOC(=O)c1ccc(C(=O)OCCCCCCC(C)C)c(C(=O)OCCCCCCC(C)C)c1
inactive: all assays above

CC(C)CCCCCCCOC(=O)CCCCC(=O)OCCCCCCCC(C)C
inactive: all assays above

O=C(O)CC(O)C(=O)O (centres undefined)
inactive: all assays above

Cc1c(-c2cccnc2)c2ccccc2n1CCCCC(=O)O
inactive: all assays above

CN(C)c1ccc(Cc2ccc(N(C)C)cc2)cc1
active: [1] 31.1 µM | [3] 25.6 µM
inactive: all other assays above

Cc1ccc(O)cc1
inactive: all assays above

CC(C)c1cccc(C(C)C)c1N1C(=O)c2ccc(O)cc2C1=O
active: [3] 66.8 µM | [4] 182 µM | [9] 126 µM
inactive: all other assays above

CCN(C(=O)c1cc(C)cc(OC[C@H](C)Nc2ccncc2)c1)C(C)C
inactive: all assays above

Clc1nc(Cl)c(Cl)c(Cl)c1Cl
inactive: all assays above

CCOC(=O)CC(CC(=O)OCC)(OC(C)=O)C(=O)OCC
inactive: all assays above

CCNc1ccccc1
inactive: all assays above

CCCCCCc1ccc(O)cc1O
active: [3] 52.7 µM
inactive: all other assays above

CC(=O)c1ccc2c(c1)[C@H](NC(=O)c1ccc(F)cc1)[C@@H](O)C(C)(C)O2
inactive: all assays above

NC(=O)NO
inactive: all assays above

O=C(O)CCN(C1(C(=O)NO)CCCC1)S(=O)(=O)c1ccc(Oc2ccc(F)cc2)cc1
inactive: all assays above

CCCN(C1CCN(C(=O)C2CCNCC2)CC1)[C@@H]1CCc2ccc(OC)cc2C1
inactive: [2] | [4] | [5] | [6]
active: [1] 45.1 µM | [3] 100 µM | [7] 153 µM | [8] 152 µM | [9] 153 µM

CNS(=O)(=O)c1cc(C(=O)N2CCC(CCN3C4CCC3CC(n3c(C)nc5ccccc53)C4)(c3cccc(F)c3)CC2)c(Cl)cc1F (centres undefined)
inactive: all assays above

O=C(O)c1cccc(N(Cc2cccnc2)c2ccc(OC(F)F)c(OC(F)F)c2)c1
inactive: all assays above

O=C1OC(=O)C2C3C=CC(C3)C12 (centres undefined)
inactive: all assays above

CCOCCO
inactive: all assays above

Cn1c(=O)c2c(ncn2C)n(C)c1=O
inactive: all assays above

CC1=CC(=O)CC(C)(C)C1
inactive: all assays above

CC(=O)OCCC(C)C
inactive: all assays above

CCOC(=O)c1ccc(C2CCC(NC[C@H](O)COc3ccc(O)c(NS(C)(=O)=O)c3)CC2)cc1 (some centres undefined)
active: [3] 56.8 µM | [7] 53.5 µM | [8] 48.8 µM | [9] 59.6 µM
inactive: all other assays above

CC(C)CC(C)(O)C#CC(C)(O)CC(C)C (centres undefined)
inactive: all assays above

CC(O)CN(CCN(CC(C)O)CC(C)O)CC(C)O (centres undefined)
inactive: all assays above

CC(C)=CCC/C(C)=C/CO
inactive: all assays above

COc1ccc(/C=C/S(=O)(=O)NC(=O)c2ccc(C)cc2Cl)cc1
inactive: all assays above

CCOCCOCCOCCO
inactive: all assays above

O=C(O)c1cc(N=Nc2ccc(S(=O)(=O)Nc3ccccn3)cc2)ccc1O
inactive: all assays above

COCCOCCOCCOC
inactive: all assays above

Oc1ccc2c(c1)-c1ccccc1C2
active: [1] 157 µM | [3] 38.6 µM
inactive: all other assays above

CC(=O)OC[C@H]1O[C@@](COC(C)=O)(O[C@H]2O[C@H](COC(C)=O)[C@@H](OC(C)=O)[C@H](OC(C)=O)[C@H]2OC(C)=O)[C@@H](OC(C)=O)[C@@H]1OC(C)=O
inactive: all assays above

Cc1ccc(C)c(O)c1
inactive: all assays above

CC(C)=CCC/C(C)=C\CO
inactive: all assays above

CCc1cc(SCc2sc(-c3ccc(C(F)(F)F)cc3)nc2CN2CCN(c3ccc(OC)cc3)CC2)ccc1OCC(=O)O
active: [1] 11 µM | [3] 15.8 µM
inactive: all other assays above

CCCCCCCCCCCCc1ccccc1
inactive: all assays above

C1=CCCC=CCCC=CCC1
active: [1] 76.6 µM
inactive: all other assays above
